Measured values from PubChem BioAssay AID1053 (University of Pittsburgh Molecular Library Screening Center, 2008).
“And” between values parts separate entries of the source, which are not always exact repeats. Equal entries are not always repeated. A number with no mark means an inactive call. No rule for the calls is given here.

Biological target: Serine/threonine-protein kinase PLK1 (Homo sapiens) (UniProt P53350)
Test: Plk1 polo box domain binding inhibitors, SAR follow-up, biochemical, fluorescence polarization, purchased analogs (AID 1053)
Settings: Plk1 PBD fluorescence polarization peptide binding; at 20 µM; stronger effect = higher value

Serine/threonine-protein kinase PLK1 (Homo sapiens), sequence (P53350 whole entry, looked up, the tested form may be a part): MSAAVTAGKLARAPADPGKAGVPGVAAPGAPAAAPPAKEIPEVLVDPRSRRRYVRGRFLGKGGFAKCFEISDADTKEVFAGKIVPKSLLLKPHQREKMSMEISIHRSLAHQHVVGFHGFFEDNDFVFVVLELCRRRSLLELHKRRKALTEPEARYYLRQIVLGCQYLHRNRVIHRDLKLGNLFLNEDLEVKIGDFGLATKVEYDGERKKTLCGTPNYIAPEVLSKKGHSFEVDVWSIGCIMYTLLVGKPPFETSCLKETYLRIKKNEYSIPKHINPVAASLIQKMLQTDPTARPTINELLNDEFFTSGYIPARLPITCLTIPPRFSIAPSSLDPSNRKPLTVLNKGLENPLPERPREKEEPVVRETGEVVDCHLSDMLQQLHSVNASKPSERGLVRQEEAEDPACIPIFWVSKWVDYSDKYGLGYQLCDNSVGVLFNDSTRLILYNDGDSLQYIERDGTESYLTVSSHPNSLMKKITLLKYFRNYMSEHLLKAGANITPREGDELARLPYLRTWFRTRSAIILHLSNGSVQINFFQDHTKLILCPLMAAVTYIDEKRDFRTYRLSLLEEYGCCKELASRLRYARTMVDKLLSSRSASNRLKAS

Structure (SMILES) | inhibition
CC(=O)N(CN1C(=O)c2ccccc2C1=O)c1cc(C)ccc1C | -34.4%
CCOC(=O)c1ccc(NC(=O)C2CC(=O)NC(=NC)S2)cc1 (centres undefined) | -37.5%
CCc1ccc(-c2nc3c(=O)n(C)c(=O)nc-3n(CC)n2)cc1 | 5.6% and 4.47%
CCCCCC(=O)N(CN1C(=O)c2ccccc2C1=O)c1ccccc1OC | -35.4%
Cc1ccccc1-c1nc2c(=O)n(C)c(=O)nc-2n(C)n1 | 36.2% and 24.8%
Cc1ccc(-c2nnc3[nH]c(=O)n(C)c(=O)c3n2)cc1 | -28.5% and -24.3%
CCN(CC)CCOC(=O)c1ccc(N=Cc2c(O)n(-c3c(C)cc(C)cc3C)c(=O)[nH]c2=O)cc1 | -134%
CC(=O)N(/C=C1\Sc2ccccc2C1=O)c1ccc(I)cc1 | -16.1%
CCCCCOC(=O)c1ccc(NC(=O)c2ccc([N+](=O)[O-])cc2)cc1 | 28.2%
CCCCOC(=O)c1ccc(N=Cc2c(O)[nH]c(=O)[nH]c2=O)cc1 | 44.5%
CC(=O)N(CN1C(=O)c2ccccc2C1=O)c1ccc(C)c(Cl)c1 | -39.1%
Cn1c(=O)[nH]c2nnc(-c3ccc([N+](=O)[O-])cc3)nc2c1=O | -49.9%
CC(=O)N(/C=C1\Sc2ccccc2C1=O)c1cccc(C)c1 | -111%
CCCCCC(=O)N(CN1C(=O)c2ccccc2C1=O)c1cccc(C(=O)O)c1 | -10.1%
